# Experimental data taken from PubChem BioAssay (Tox21).
# Where “and” joins values, the source holds several entries; their conditions need not be identical. Equal entries are not always repeated. Unmarked numbers belong to inactive results. Inconclusive results are not listed. Where a call stands in place of a potency, no number is given. Calls of active or inactive are those of the source. Unless noted, the call rests on the fitted dose curve; in most records, active means well fitted curve in the direction sought with a large enough effect in the repeat runs; inconclusive means weak or mixed curves; inactive means no such curve, though single readings can be large; an effect the other way counts as inactive or inconclusive.
# Assays:
# [1] = Caspase-3/7 induction in HepG2 cells by small molecules, qHTS assay (AID 1346978); conditions: HepG2 caspase-3/7 activation, Caspase-Glo luminescence, 17 h; series mostly up to 92.4 µM; further: nearly all actives have a fitted effect of over 15% in size; further: potency means the concentration at half of the fitted maximal effect
# Procedure, shortened: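 Wild-type HepG2 cells, 2,000/well, settled 5 hr at 37 C and 5% CO2, then compound-treated for 17 hr; caspase-3/7 activity read by luminescent Caspase-Glo 3/7 after 30 min at room temperature.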
# [2] = Caspase-3/7 induction in CHO-K1 cells by small molecules, qHTS cell viability counter screen (AID 1346979); conditions: CellTiter-Fluor fluorescence, 17 h; series mostly up to 92.4 µM; further: nearly all actives have a fitted effect of over 35% in size; further: potency means the concentration at half of the fitted maximal effect
# Procedure, shortened: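 CHO-K1 wt, 1,500 cells/well; 5hr pre-incubation 37C/5% CO2; compound pin transfer (DMSO); 16hr exposure; CellTiter-Fluor added, 1hr, fluorescence read.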
# [3] = Caspase-3/7 induction in CHO-K1 cells by small molecules, qHTS assay (AID 1346980); conditions: CHO-K1 caspase-3/7 induction, Caspase-Glo luminescence, 17 h; series mostly up to 92.4 µM; further: nearly all actives have a fitted effect of over 15% in size; further: potency means the concentration at half of the fitted maximal effect
# Procedure, shortened: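 Wild-type CHO-K1 cells exposed to compounds for 17hr at 37 C, 5% CO2. Caspase-3/7 activity then measured by Caspase-Glo 3/7 luminescence after 30min at room temperature.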
# [4] = Caspase-3/7 induction in HepG2 cells by small molecules, qHTS cell viability counter screen (AID 1346981); conditions: CellTiter-Fluor fluorescence, 17 h; series mostly up to 92.4 µM; further: nearly all actives have a fitted effect of over 30% in size; further: potency means the concentration at half of the fitted maximal effect
# Procedure, shortened: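 Viability determined by CellTiter-Fluor fluorescence in HepG2 wells also used for the luminescent Caspase-Glo 3/7 read. Compounds were present for 16 hr at 37 C, 5% CO2 before reagent addition.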
# [5] = target: Nuclear receptor subfamily 1 group I member 2 (Homo sapiens) (UniProt O75469); assay: Human pregnane X receptor (PXR) small molecule agonists, qHTS assay (AID 1346982); conditions: PXR-Luc HepG2, CYP3A4 luciferase reporter, 24 h; series mostly up to 92.4 µM; further: nearly all actives have a fitted effect of over 35% in size; further: potency means the concentration at half of the fitted maximal effect
# Procedure, shortened: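 Compound-induced hPXR transactivation of a CYP3A4 luciferase reporter was scored in HepG2 PXR-Luc cells over 24 hr at 37 C, 5% CO2, by luminescence.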
# [6] = target: Acetylcholinesterase (Homo sapiens) (UniProt P22303); assay: Acetylcholinesterase (AChE) small molecule antagonists: enzyme-based qHTS assay (AID 1347397; calls by dose curve; further: nearly all actives have a fitted effect of over 55% in size; further: potency means the concentration at half of the fitted maximal effect); conditions: Potency: AChE enzyme activity inhibition; series mostly up to 115 µM
# Procedure, shortened: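 Recombinant human AChE (50 mU/mL) preincubated with compound 30 min at room temperature; acetylthiocholine plus DTNB then added, and thiocholine formation read colorimetrically after 10 min at room temperature. DMSO served as vehicle control.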
# [7] = target: Acetylcholinesterase (Homo sapiens) (UniProt P22303); assay: Acetylcholinesterase (AChE) small molecule antagonists: fluorescence cell-based qHTS assay (AID 1347398; calls by dose curve; further: nearly all actives have a fitted effect of over 50% in size; further: potency means the concentration at half of the fitted maximal effect); conditions: SH-SY5Y cells; Potency: AChE activity; series mostly up to 115 µM
# Procedure, shortened: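 SH-SY5Y cells (2000/well), attached overnight, incubated with compound 30 min at 37 C. Acetylthiocholine plus Thiolite Green then added for 40 min at room temperature. Thiocholine fluorescence (Ex/Em 490/520 nm) reports cellular AChE activity.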
# [8] = target: Acetylcholinesterase (Homo sapiens) (UniProt P22303); assay: Acetylcholinesterase (AChE) small molecule antagonists: colormetric cell-based qHTS assay (AID 1347395; calls by dose curve; further: nearly all actives have a fitted effect of over 30% in size; further: potency means the concentration at half of the fitted maximal effect); conditions: SH-SY5Y cells AChE activity, colorimetric (Ellman); series mostly up to 115 µM
# Procedure, shortened: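 SH-SY5Y cells; cpd 30 min 37 C; + DTNB/acetylthiocholine, 90 min 37 C; colorimetric thiocholine read; qHTS.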
# [9] = target: Nuclear receptor subfamily 1 group I member 2 (Homo sapiens) (UniProt O75469); assay: CYP3A4 induction through human pregnane X receptor (PXR) by small molecules, qHTS assay (AID 1346984); conditions: DPX-2 HepG2 PXR, CYP3A4-luciferin luminescence, 24 h; series mostly up to 46.1 µM; further: nearly all actives have a fitted effect of over 40% in size
# Procedure, shortened: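 Readings come from a luciferase reporter: DPX-2 cells, which are HepG2 cotransfected with PXR and a CYP3A4-promoter construct, were exposed to test compounds for 24 h at 37C before One-Glo detection.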
# [10] = target: Nuclear receptor subfamily 1 group I member 2 (Homo sapiens) (UniProt O75469); assay: Human pregnane X receptor (PXR) activation by small molecules, qHTS assay (AID 1346985); conditions: DPX-2 HepG2 CYP3A4-luciferase, 24 h; series mostly up to 38.3 µM; further: nearly all actives have a fitted effect of over 40% in size
# Procedure, shortened: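 DPX-2 cells (HepG2 co-transfected with a PXR response element and a CYP3A4-promoter luciferase construct) were seeded at 2,000 per well, rested 5 hr at 37C, then exposed to DMSO-dissolved compounds for 24 hr. Activation was read as luciferase luminescence.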
# Sequence of Nuclear receptor subfamily 1 group I member 2 (Homo sapiens) (O75469 whole entry, looked up): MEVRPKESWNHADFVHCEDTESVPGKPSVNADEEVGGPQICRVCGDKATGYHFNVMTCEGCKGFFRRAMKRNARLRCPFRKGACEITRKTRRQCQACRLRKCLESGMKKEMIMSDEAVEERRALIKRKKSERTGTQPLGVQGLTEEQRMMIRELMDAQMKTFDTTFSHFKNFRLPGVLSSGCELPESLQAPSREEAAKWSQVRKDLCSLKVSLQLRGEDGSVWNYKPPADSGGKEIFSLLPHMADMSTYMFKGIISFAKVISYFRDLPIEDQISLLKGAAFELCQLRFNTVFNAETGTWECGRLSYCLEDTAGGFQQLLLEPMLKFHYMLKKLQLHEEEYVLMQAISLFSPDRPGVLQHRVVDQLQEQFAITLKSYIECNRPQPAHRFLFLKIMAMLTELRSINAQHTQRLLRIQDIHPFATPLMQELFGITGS
# Sequence of Acetylcholinesterase (Homo sapiens) (P22303 whole entry, looked up): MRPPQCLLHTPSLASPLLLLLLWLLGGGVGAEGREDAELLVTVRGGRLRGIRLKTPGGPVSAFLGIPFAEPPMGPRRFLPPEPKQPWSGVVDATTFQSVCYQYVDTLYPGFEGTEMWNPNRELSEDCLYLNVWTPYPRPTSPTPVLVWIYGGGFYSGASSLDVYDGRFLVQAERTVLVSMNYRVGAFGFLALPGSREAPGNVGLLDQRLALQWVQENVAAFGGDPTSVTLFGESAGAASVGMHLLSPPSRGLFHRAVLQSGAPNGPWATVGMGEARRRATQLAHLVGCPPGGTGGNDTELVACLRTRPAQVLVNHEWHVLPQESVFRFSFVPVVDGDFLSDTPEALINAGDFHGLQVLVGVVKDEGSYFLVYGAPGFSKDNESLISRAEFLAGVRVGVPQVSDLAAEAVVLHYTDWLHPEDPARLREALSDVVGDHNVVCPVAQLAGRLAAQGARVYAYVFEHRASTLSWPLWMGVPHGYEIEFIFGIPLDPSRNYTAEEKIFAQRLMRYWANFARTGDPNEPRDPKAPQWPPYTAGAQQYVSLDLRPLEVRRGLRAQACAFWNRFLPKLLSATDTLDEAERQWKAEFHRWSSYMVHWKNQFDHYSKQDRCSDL
smiles,measurement,setting,value
CN(CCCC(O)c1cccnc1)N=O (stereo not drawn),Potency,[1],inactive
same,Potency,[2],inactive
same,Potency,[3],inactive
same,Potency,[4],inactive
same,Potency,[5],inactive
same,Potency,[6],inactive
same,Potency,[7],inactive
N#CC(Cl)Cl,Potency,[1],inactive
same,Potency,[2],inactive
same,Potency,[3],inactive
same,Potency,[4],inactive
same,Potency,[5],inactive
same,Potency,[8],inactive
same,Potency,[6],inactive
same,Potency,[7],inactive
O=CC(Br)(Br)Br,Potency,[1],inactive
same,Potency,[2],19.3 µM (active)
same,Potency,[3],inactive
same,Potency,[4],54.3 µM (active)
same,Potency,[8],inactive
same,Potency,[6],inactive
CC(=O)OC1(c2ccccc2)CCN(CCc2ccccc2)CC1,Potency,[1],inactive
same,Potency,[2],inactive
same,Potency,[3],inactive
same,Potency,[4],inactive
same,Potency,[5],11.1 µM (active)
same,Potency,[8],inactive
same,Potency,[7],inactive
O=C/C(Cl)=C(/Cl)C(=O)O,Potency,[1],inactive
same,Potency,[2],38.5 µM (active) and 30.6 µM (active)
same,Potency,[3],inactive
same,Potency,[4],inactive
same,Potency,[5],inactive
same,Potency,[6],inactive
same,Potency,[7],inactive
BrC(Br)C(Br)(Br)Br,Potency,[1],inactive
same,Potency,[2],48.9 µM (active)
same,Potency,[3],inactive
same,Potency,[4],inactive
same,Potency,[5],inactive
same,Potency,[8],inactive
same,Potency,[7],inactive
CCOC(=O)OC1=C(c2cc(C)ccc2C)C(=O)NC12CCC(OC)CC2 (stereo not drawn),Potency,[1],inactive
same,Potency,[2],inactive
same,Potency,[3],inactive
same,Potency,[4],inactive
same,Potency,[8],inactive
same,Potency,[6],inactive
same,Potency,[7],inactive
CCOP(=S)(OCC)SCCS(=O)(=O)CC,Potency,[1],inactive
same,Potency,[2],inactive
same,Potency,[3],inactive
same,Potency,[4],inactive
same,Potency,[5],inactive
same,Potency,[8],35.6 µM (active)
same,Potency,[6],71 µM (active)
same,Potency,[7],35.6 µM (active)
COc1cc(N)c(Cl)cc1C(=O)NC1CN2CCC1CC2 (stereo not drawn),Potency,[1],inactive
same,Potency,[2],inactive
same,Potency,[3],inactive
same,Potency,[4],inactive
same,Potency,[9],inactive
same,Potency,[10],inactive
BrC(Br)Br,Potency,[1],inactive
same,Potency,[2],inactive
same,Potency,[3],inactive
same,Potency,[4],inactive
same,Potency,[5],inactive
same,Potency,[8],inactive
same,Potency,[6],inactive
same,Potency,[7],inactive
CCCCCCCCCCCCCCCCCCn1cc[n+](C)c1,Potency,[1],inactive
same,Potency,[2],4.3 µM (active)
same,Potency,[3],inactive
same,Potency,[4],68.2 µM (active)
same,Potency,[5],inactive
same,Potency,[6],28.1 µM (active)
CCc1cc(C)cc(CC)c1-c1c(OC(=O)C(C)(C)C)n2n(c1=O)CCOCC2,Potency,[1],inactive
same,Potency,[2],27.3 µM (active)
same,Potency,[3],inactive
same,Potency,[4],30.6 µM (active)
same,Potency,[5],inactive
same,Potency,[7],inactive
O=c1ssc(Cl)c1Cl,Potency,[1],inactive
same,Potency,[2],27.3 µM (active)
same,Potency,[3],inactive
same,Potency,[4],inactive
same,Potency,[5],27.3 µM (active)
same,Potency,[6],inactive
same,Potency,[7],inactive
O=c1[nH]c2ccccc2n1C1CCN(CCCC(c2ccc(F)cc2)c2ccc(F)cc2)CC1,Potency,[1],61.1 µM (active)
same,Potency,[2],30.6 µM (active) and 26.6 µM (active)
same,Potency,[3],30.6 µM (active)
same,Potency,[4],54.5 µM (active)
same,Potency,[5],inactive
same,Potency,[6],inactive
same,Potency,[7],inactive
CCOC(=O)c1ccccc1S(=O)(=O)NC(=O)Nc1nc(Cl)cc(OC)n1,Potency,[1],inactive
same,Potency,[2],inactive
same,Potency,[3],inactive
same,Potency,[4],inactive
same,Potency,[8],inactive
same,Potency,[6],inactive
same,Potency,[7],inactive
CCC(C)(C)C(=O)OC1=C(c2ccc(Cl)cc2Cl)C(=O)OC12CCCCC2,Potency,[1],inactive
same,Potency,[2],inactive
same,Potency,[3],inactive
same,Potency,[4],inactive
same,Potency,[8],inactive
same,Potency,[6],inactive
same,Potency,[7],inactive
Brc1c(Br)c(Br)c(Oc2c(Br)c(Br)c(Br)c(Br)c2Br)c(Br)c1Br,caspase activation,[1],-0.566% [at 19 µM]
same,"activity change, negative = cytotoxicity",[2],-1.81% [at 19 µM]
same,caspase-3/7 activation,[3],3.41% [at 19 µM]
same,"activity change, negative = cytotoxicity",[4],0.358% [at 19 µM]
same,activation,[5],-0.0764% [at 19 µM]
same,"activity, negative = inhibition",[8],0.803% [at 23.6 µM]
same,"activity change, negative = inhibition",[7],6.2% [at 23.8 µM]
